The values below come from PubChem BioAssay (Tox21).

A short description of assay [1]: qHTS assay to test for compound auto fluorescence at 535 nm (green) in HEK293 cells (AID 720680). A general note: In qHTS, concentration-response curves come from the screen itself.
Assay [2] can be described thus: qHTS assay to test for compound auto fluorescence at 460 nm (blue) in HEK293 cell free culture (AID 720681). The essentials: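 Blue fluorescence (Ex 405/Em 460 nm, triamterene-equivalent) was read immediately after pin transfer of compound or DMSO into medium (DMEM, 10% FBS) without cells.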
Assay [3] can be described thus: qHTS assay to test for compound auto fluorescence at 535 nm (green) in HEK293 cell free culture (AID 720682). In short, it runs like this: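 Green-channel intensity (Ex/Em 485/535 nm) was recorded from compound-treated wells containing only DMEM with 10% FBS. Fluorescein provided the equivalency standard.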
Assay [4] in a line: qHTS assay to test for compound auto fluorescence at 590 nm (red) in HEK293 cell free culture (AID 720683). The essentials:
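Red-channel autofluorescence of compounds in culture medium (DMEM, 10% FBS), no cells, measured at 540/590 nm. Rose Bengal sodium is the reference fluorophore for equivalence.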

Assay [5] in a line: qHTS assay to test for compound auto fluorescence at 460 nm (blue) in HepG2 cell free culture (AID 720685). The essentials:
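Cell-free plates of MEM plus 10% FBS received 23 nL compound or DMSO vehicle; blue-channel (405/460 nm) intensity scored against triamterene as reference fluorophore.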

Assay [6] is described as follows: qHTS assay to test for compound auto fluorescence at 535 nm (green) in HepG2 cell free culture (AID 720686).
The nature of assay [7]: qHTS assay to test for compound auto fluorescence at 460 nm (blue) in HepG2 cells (AID 720687). The essentials: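 Blue-channel autofluorescence (Ex/Em 405/460 nm, triamterene-equivalent) was measured after 1 hr compound exposure at 37 C, 5% CO2. Cells were HepG2, plated overnight at 37 C in MEM plus 10% FBS.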
Assay [8] deals with Glucocorticoid receptor (Homo sapiens) (UniProt P04150). Description: qHTS assay to identify small molecule agonists of the glucocorticoid receptor (GR) signaling pathway (AID 720691; active = well fitted activation curve with a large enough effect in the signal ratio in the repeat runs, not every such curve was filed as active; the % refers to the signal ratio). In short, it runs like this:
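HeLa GR-bla reporter line; cells pre-incubated 4 h, compound in DMSO 18 h at 37 C; LiveBLAzer B/G FRET substrate 2 h RT; fluorescence intensity read-out.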

The target is the same in assay [9]. As to the kind of experiment: qHTS assay to identify small molecule antagonists of the glucocorticoid receptor (GR) signaling pathway (AID 720692; active = well fitted inhibition curve with a large enough effect in the signal ratio in the repeat runs, not every such curve was filed as active; the % refers to the signal ratio; also: potency is read from the fitted curve at half-maximal effect). The essentials:
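Read-out: beta-lactamase FRET substrate fluorescence, 2 h at room temperature, in HeLa cells stably carrying a GRE-driven bla reporter. Compounds were co-incubated with 5 nM dexamethasone agonist (final) for 18 h at 37 C.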

Assay [10] in a line: qHTS assay to test for compound auto fluorescence at 590 nm (red) in HepG2 cell free culture (AID 720684). The essentials: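 Cell-free; medium MEM + 10% FBS; compound or DMSO added by pintool; read Ex 540/Em 590 nm; Rose Bengal sodium as red reference fluorophore.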

Several values for one entry are separate records, joined by “and”; a condition that tells them apart may be missing. Equal values may be shown once. Values without a mark were called inactive. Results filed as inconclusive are left out. Activity calls are given as the source filed them. Unless noted, calls follow the shape of the dose curve; as a rule, active = well fitted curve in the direction sought with a large enough effect in the repeat runs; inconclusive = weak or mixed curves; inactive = flat fitted curve, though single readings scatter.

Chain of Glucocorticoid receptor (Homo sapiens) (P04150 whole entry, looked up): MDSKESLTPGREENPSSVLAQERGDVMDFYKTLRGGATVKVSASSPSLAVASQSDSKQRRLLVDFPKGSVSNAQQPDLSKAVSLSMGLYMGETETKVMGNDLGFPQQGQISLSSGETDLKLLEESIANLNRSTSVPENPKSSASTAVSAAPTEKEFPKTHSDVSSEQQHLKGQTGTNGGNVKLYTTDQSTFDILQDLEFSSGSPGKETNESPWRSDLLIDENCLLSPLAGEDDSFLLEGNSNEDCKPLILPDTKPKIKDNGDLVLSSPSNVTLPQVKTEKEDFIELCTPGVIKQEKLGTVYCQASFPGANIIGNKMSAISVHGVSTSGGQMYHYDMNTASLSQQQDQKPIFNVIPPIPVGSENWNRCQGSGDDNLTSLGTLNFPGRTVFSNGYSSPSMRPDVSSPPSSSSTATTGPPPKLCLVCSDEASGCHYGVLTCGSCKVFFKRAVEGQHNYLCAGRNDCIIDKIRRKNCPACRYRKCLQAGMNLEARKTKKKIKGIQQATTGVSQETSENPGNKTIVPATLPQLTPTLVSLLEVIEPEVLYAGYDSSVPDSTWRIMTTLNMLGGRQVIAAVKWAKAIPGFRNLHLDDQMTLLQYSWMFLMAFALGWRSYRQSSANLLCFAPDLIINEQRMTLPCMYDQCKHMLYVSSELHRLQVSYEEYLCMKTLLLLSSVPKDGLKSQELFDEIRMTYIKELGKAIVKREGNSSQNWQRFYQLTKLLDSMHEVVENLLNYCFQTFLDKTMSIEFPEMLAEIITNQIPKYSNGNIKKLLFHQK

Take `C[C@H](NC(CCc1ccccc1)C(=O)O)C(=O)N1CCC[C@H]1C(=O)O` (stereo partly specified): the compound was called inactive in assay [1], in assay [2], in assay [3], in assay [4], in assay [5] and in [6]. Moreover, in assay [7], the compound was called inactive. Also, the Potency entry in assay [8] and in assay [9] was “inactive” throughout.
For `CN(C)CCCSc1ccccc1NC(=O)/C=C/c1ccccc1`, the call in assay [1], in assay [2], in assay [3], in assay [4], in assay [10] and in assay [5] was inactive. The result in assay [6] and in [7] was inactive. Moreover, the Potency result in [8] and in assay [9] was “inactive” each time.
Regarding `O=C(O)CN(CCOCCOCCN(CC(=O)O)CC(=O)O)CC(=O)O`, the call in assay [1], in [2], in assay [3], in assay [4], in [5] and in assay [6] was inactive. For the same compound, the result in [7] was inactive. Besides, the Potency result in assay [8] and in [9] was “inactive” throughout.
With `Nc1ccc(S(=O)(=O)Nc2ccnn2-c2ccccc2)cc1`, the call in [1], in assay [2], in assay [3], in assay [4], in assay [10] and in assay [5] was inactive. For the same compound, the outcome in [6] and in assay [7] was inactive. The Potency entry in [8] and in [9] was “inactive” each time.
Turning to `COc1nc(N)nc2c1ncn2[C@@H]1O[C@H](CO)[C@@H](O)[C@@H]1O`, the call in [1], in [2], in assay [3], in assay [4], in assay [10] and in assay [5] was inactive. The compound was classed as inactive in assay [6]. Also, the Potency entry in [8] and in [9] was “inactive” throughout.
As for `COC(=O)c1c(Cl)c(Cl)c(C(=O)OC)c(Cl)c1Cl`, the compound was called inactive in assay [1], in [2], in [3], in assay [4], in [10] and in assay [5]. Further, the call in [6] and in assay [7] was inactive. The Potency result in assay [8] and in assay [9] was “inactive” in each case.
In the case of `O=C1NC(=O)[C@@]2(CCOc3ccc(F)cc32)N1`, the result in assay [1], in assay [2], in [3], in [4], in [5] and in assay [6] was inactive. In addition, the compound was called inactive in assay [7].
Turning to `COC(=O)C1=C(C)NC(C)=C(C(=O)OC)C1c1ccccc1[N+](=O)[O-]`, the result in [1], in [2], in assay [3], in assay [4], in assay [10] and in assay [5] was inactive. For the same compound, the outcome in assay [6] and in assay [7] was inactive. For the same compound, the Potency result in assay [8] is “inactive”. Moreover, the Potency in assay [9] was 10.7 µM (active) and 27.6 µM (active).
On to `Cc1nc2c([nH]1)c(=O)n(C)c(=O)n2Cc1ccco1`, for which the call in assay [1], in [2], in [3], in assay [4], in assay [5] and in assay [6] was inactive. Further, the result in assay [7] was inactive. In [8], the Potency entry is “inactive”.
Regarding `CCN(CC)CCNC(=O)c1cc(S(C)(=O)=O)ccc1OC`, the result in assay [1], in assay [2], in [3], in [4], in assay [5] and in assay [6] was inactive. In assay [7], the call was inactive. The Potency entry in [8] and in [9] was “inactive” in each case.
As for `C[C@H]1C[C@@H](O)CC(C)(C)C1`, the outcome in [1], in assay [2], in assay [3], in assay [4], in [10] and in assay [5] was inactive. Moreover, the result in assay [6] and in assay [7] was inactive. Moreover, the Potency entry in assay [8] and in assay [9] was “inactive” throughout.
As to `Cn1cc(S(C)=O)c(=O)c2ccc(F)cc21` (stereo unspecified), the compound was called inactive in assay [1], in assay [2], in assay [3], in assay [4], in assay [5] and in assay [6]. In addition, the call in [7] was inactive. The Potency result in assay [8] and in assay [9] was “inactive” throughout.
Consider `CS(=O)(=O)O`, for which the result in assay [1], in assay [2], in assay [3], in [4], in assay [5] and in assay [6] was inactive. Also, the compound was called inactive in [7]. Besides, the Potency result in assay [8] and in [9] was “inactive” each time.
Consider `CCCCNC(=O)NCCCC`, for which the compound was called inactive in assay [1], in [2], in assay [3], in assay [4], in assay [10] and in assay [5]. Further, the call in assay [6] and in assay [7] was inactive. Also, the Potency result in assay [8] and in assay [9] was “inactive” each time.
With `CCCc1cc(C(N)=S)ccn1`, the call in assay [1], in [2], in assay [3], in assay [4], in assay [5] and in assay [6] was inactive. For the same compound, the compound was called inactive in [7]. Besides, the Potency result in assay [8] is “inactive”.
`C1OCOCO1`: the compound was called inactive in assay [1], in assay [2], in [3], in assay [4], in assay [5] and in [6]. The result in assay [7] was inactive. Moreover, the Potency result in assay [8] and in assay [9] was “inactive” throughout.
As for `C[N+](C)(C)CCCCCC[N+](C)(C)C`, the compound was classed as inactive in [1], in assay [2], in assay [3], in [4], in [5] and in assay [6]. Moreover, the compound was called inactive in assay [7].
Turning to `CC(C)NC(=O)NC(C)C`, the result in assay [1], in assay [2], in [3], in assay [4], in assay [5] and in assay [6] was inactive. Further, the result in [7] was inactive. For the same compound, in assay [8], the Potency entry was “inactive”.
In the case of `CC(C)=CCCC(C)CC(=O)O` (stereo unspecified), the compound was classed as inactive in assay [1], in [2], in assay [3], in assay [4], in assay [10] and in assay [5]. The result in [6] was inactive. Moreover, the Potency result in assay [8] was “inactive”.
As for `CCCCOCCOCCOCc1cc2c(cc1CCC)OCO2`, the call in [1], in assay [2], in assay [3], in [4], in [5] and in [6] was inactive.
For the compound `C=CCCCCCCCCC=O`, the result in assay [1], in assay [2], in assay [3], in assay [4], in assay [5] and in assay [6] was inactive. Moreover, the outcome in assay [7] was inactive. In addition, the Potency entry in assay [8] and in assay [9] was “inactive” in each case.
Take `CCCCCCCCCCCCCCCCC`: the compound was classed as inactive in [1], in assay [2], in [3], in assay [4], in assay [10] and in [5]. Moreover, the compound was called inactive in assay [6]. Besides, the Potency entry in assay [8] and in assay [9] was “inactive” each time.
For `CC(C)(C)c1ccc(O)c(O)c1`, the compound was called inactive in assay [1], in assay [2], in assay [3], in assay [4], in assay [10] and in assay [5]. The result in assay [6] and in [7] was inactive. In [8], the Potency entry is “inactive”. In addition, in assay [9], the Potency is 50.9 µM (active).
Turning to `CN(C(=O)c1c(O)c2ccccc2n(C)c1=O)c1ccccc1`, the compound was classed as inactive in assay [1], in assay [2], in [3], in assay [4], in assay [10] and in assay [5]. For the same compound, in assay [6], the call was inactive. Further, the Potency result in assay [8] and in assay [9] was “inactive” each time.
On to `CCCCCCCCS(=O)(=O)Cl`, for which the compound was classed as inactive in assay [1], in assay [2], in assay [3], in [4], in assay [5] and in [6]. In addition, in assay [8], the Potency result is “inactive”.
In the case of `CCO/C([O-])=N/c1c[n+](N2CCOCC2)no1`, the compound was called inactive in assay [1], in assay [2], in [3], in assay [4], in [10] and in assay [5]. For the same compound, the outcome in [6] and in [7] was inactive. Moreover, the Potency entry in assay [8] and in [9] was “inactive” each time.
Take `COCCCOCCCOC`: the result in assay [1], in assay [2], in assay [3], in [4], in assay [5] and in assay [6] was inactive. The result in [7] was inactive.
